Sampled rows, rich in hits. Any-hit rate of the full collection: about 4.3%.
NALP1 inh = inhibitors of NALP1 inflammasome in yeast | S. cerevisiae NALP1/ASC/caspase-1 growth, X-gal OD620, 72 h | inhibition, % at 10 µM | hit rate 0.61% among 280,000; in the data active = inhibition mostly above about 24%, no sharp cut-off; inactive = mostly below about 32%
UBC13 polyUb = human UBC13 polyubiquitination inhibition; P61088; UBC13 polyubiquitin chain formation, TR-FRET; inhibition, % at 20 µM; hit rate 0.47% among 330,000; in the data active = inhibition above about 45%, passing the limit was not always enough
Target sequence (P61088 whole entry, looked up): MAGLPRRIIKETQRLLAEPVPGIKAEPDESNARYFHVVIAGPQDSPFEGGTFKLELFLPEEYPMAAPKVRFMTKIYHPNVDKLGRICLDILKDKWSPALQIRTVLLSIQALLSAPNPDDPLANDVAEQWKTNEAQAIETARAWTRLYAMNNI
CR mimetic SO = caloric restriction mimetics inhibiting age-related superoxide in yeast; superoxide response (% of plate mean), % at 10 µM; S. cerevisiae aged cells, superoxide DHE fluorescence; hits give low values; AID 2690; hit rate 0.18% among 330,000;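 active = superoxide response under a set limit, about three screen SD below normal, cut at about 65% in these data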;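 also: yeast aged for seven days with compound at 30 °C before DHE staining; 100% = average MFI of all compound-treated wells on the plate with controls excluded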
GRIN3A LBD mod = modulators (binders) of human NR3A ligand-binding domain; NR3A LBD differential scanning fluorimetry, Tm shift; 0% = protein alone, 100% = glycine-bound protein; Tm shift relative to glycine control, % at 25 µM; hit rate 2.5% among 340,000; AID 1259313;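 active = melting temperature shift of at least 10% of the positive control shift, at one fixed dose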
dFosB act = activators of mouse delta FosB homodimer | P13346 | purified delta FosB, TAMRA-CDK5 oligo fluorescence polarization; percent of positive-control signal above neutral wells | activation, % at 25 µM | hit rate 0.99% among 340,000;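 active = mean activation above about 17%, with every replicate also reaching it, limit read from the data, passing the limit was not always enough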
Target sequence (P13346 whole entry, looked up): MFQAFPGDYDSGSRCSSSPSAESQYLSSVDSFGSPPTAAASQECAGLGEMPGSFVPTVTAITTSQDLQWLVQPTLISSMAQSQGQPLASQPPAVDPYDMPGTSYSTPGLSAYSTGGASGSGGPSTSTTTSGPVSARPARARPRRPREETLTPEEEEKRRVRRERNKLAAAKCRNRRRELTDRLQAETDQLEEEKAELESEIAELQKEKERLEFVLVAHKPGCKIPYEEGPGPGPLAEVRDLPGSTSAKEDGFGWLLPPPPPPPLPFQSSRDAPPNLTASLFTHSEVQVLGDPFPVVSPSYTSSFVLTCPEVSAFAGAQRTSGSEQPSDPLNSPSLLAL
* hit, by the source's call; x = no result shown.

SMILES | NALP1 inh | UBC13 polyUb | CR mimetic SO | GRIN3A LBD mod | dFosB act
Cc1ccc(C)c(Sc2ccc(NC(=O)CCl)cc2)c1 | x | 10.3 | 67.2 | -8.9 | x
N#Cc1c(-c2ccccc2)c(-c2ccccc2)nn(CC(=O)NNC(=O)Nc2ccc(Cl)cc2)c1=O | -2.2 | 1.4 | 92.4 | 15.2* | -2.1
O=C(O)c1cc(NC(=O)c2cccc(N3C(=O)c4ccccc4C3=O)c2)cc(C(=O)O)c1 | 0.5 | -1.2 | 102.5 | -0.3 | 0.9
CCOC(=O)c1c(C)[nH]c(N=Nc2ccc(C)cc2)c1C | 20.1 | -21.2 | 118.2 | 7.0 | -5.3
c1ccc(N2CCN(c3ccccc3)C2c2ccncc2)cc1 | 15.0 | 4.6 | 87.0 | 0.4 | -0.5
O=C(O)c1ccc(C[n+]2c(-c3ccccc3)csc2Nc2ccccc2)cc1 | 5.4 | -0.5 | 98.5 | 17.8* | -5.3
O=C(Nc1ccc(C(=O)O)cc1)Nc1ccc([N+](=O)[O-])cc1 | -6.1 | -7.5 | 91.1 | 1.1 | -2.4
COc1ccc(-n2c(SCC(=O)Nc3cc(C)on3)nc3c([nH]c4ccccc43)c2=O)cc1 | -16.4 | -9.0 | 95.5 | 0.6 | 9.4
Cc1ccc(C(=O)Nc2ccccc2N2CCOCC2)cc1S(=O)(=O)N1CCOCC1 | x | -21.9 | 103.0 | 0.2 | -4.7
COc1ccc(NC2=CC(=O)CC(C)(C)C2)cc1 | 9.1 | 3.3 | 112.8 | 15.3* | 1.2
COc1cc2c(cc1OC)CN(C1CCCN(Cc3cc(Cl)ccc3O)C1)CC2 (stereo unspecified) | 10.2 | -0.7 | 94.7 | 3.4 | 1.9
CCOC(=O)C1CCN(C(=O)COC(=O)c2oc3ccccc3c2C)CC1 | x | 2.7 | 94.1 | 1.6 | -5.4
CCOc1ccc(-c2n[nH]c(C)c2Oc2ccc(OC)cc2)c(O)c1 | 1.2 | 11.9 | 110.2 | 12.3* | 1.8
Cc1cnc(NC(=O)c2ccc3ncsc3c2)s1 | x | -5.3 | x | -0.1 | 2.1
CC(=O)c1ccc(NC(=O)Nc2ccc3c(c2)nc(C)n3C)cc1 | 5.3 | 16.6 | 96.2 | 4.6 | -5.9
O=C1C(CCS(=O)c2ccccc2)C(=O)N(c2ccccc2)N1c1ccccc1 (stereo unspecified) | 22.8 | -0.4 | 90.5 | 17.0* | 2.0
O=c1cc(-c2ccc(O)c(O)c2)oc2ccc3ccccc3c12 | x | 2.9 | x | 24.9* | -1.7
Cc1c(C(=O)NCc2ccc3c(c2)OCO3)sc2nc(-c3ccccc3)cn12 | -14.8 | -4.4 | 105.0 | -8.9 | 5.9
Cc1ccc(OCC(=O)N/N=C\c2ccc(C)o2)c(C)c1 | 1.2 | 0.6 | 83.4 | 0.0 | -1.6
O=c1[nH]c2cc([N+](=O)[O-])ccc2c2ccc([N+](=O)[O-])cc12 | x | x | x | 12.6* | -8.9
CCOc1ccc(S(=O)(=O)NN)cc1 | 17.7 | 1.9 | 102.4 | -1.5 | 0.5
C=C(C)COc1ccc(-c2n[nH]c(C)c2-c2ccc(Br)cc2)c(O)c1 | 13.1 | 1.6 | 105.8 | 32.2* | -17.1
COc1ccc(CCNC(=O)C2CCC(=O)N2CCc2ccccc2)cc1OC (stereo unspecified) | 5.8 | -8.4 | 93.5 | 0.4 | 3.2
COc1ccc(NC(=O)[C@@H]2CC=C[C@@H]3CCN(C4CCCCC4)C(=O)[C@@H]32)cc1 | x | -4.6 | 93.1 | 11.5* | 7.7
Cc1csc(NC(=O)CN2C(=O)COc3ccc(Cl)cc32)n1 | x | -2.6 | 101.0 | 1.3 | 28.9*
SMILES | NALP1 inh | UBC13 polyUb | CR mimetic SO | GRIN3A LBD mod | dFosB act
COC(=O)c1cnc2ccccc2n1 | 4.0 | -10.5 | 94.6 | 0.3 | -1.4
O=[N+]([O-])c1ccc(/C=N/Nc2ccc3ccccc3c2)o1 | 3.1 | -136.5 | 99.7 | 21.2* | -1.1
Cc1ccc(C)c(N2CCN(C(=O)CCc3nc(-c4cccc(F)c4)no3)CC2)c1 | x | x | 97.4 | 19.5* | -5.2
Oc1ccccc1C=NNC(=S)NN=Cc1ccccc1O | x | x | x | 26.7* | 7.5
O=C(O)CSc1ncnc2c1oc1ccccc12 | 7.0 | -7.9 | 114.3 | -0.6 | 1.3
Cc1ccc(NC(=O)COC(=O)Cc2c[nH]c3ccccc23)cc1F | x | 2.1 | x | 14.1* | -4.7
CC1CC(C)CN(S(=O)(=O)c2ccc3c(c2)oc(=O)n3CC(=O)NCCCOC(C)C)C1 (stereo unspecified) | 5.8 | -0.8 | 86.2 | 1.7 | -0.2
Cc1c(C(=O)N2CCC[C@H]2C(N)=O)oc2c(F)cccc12 | 4.3 | -1.3 | 98.1 | -4.7 | 1.5
Cc1cccc(Nc2ccccc2C(=O)O)c1C | 21.8 | -4.4 | 94.8 | 14.3* | 2.4
Cc1cc(=O)[nH]c(SCCCOc2ccc(F)cc2)n1 | 40.9* | 0.9 | 89.5 | 1.4 | -0.5
C=C(C)COc1ccc(-c2nc(N)ncc2-c2ccc(Br)cc2)c(O)c1 | -1.2 | 7.7 | 109.0 | 12.3* | -2.0
Cc1cc(C)cc(N(CC(=O)NCC2CCCO2)C(=O)CCC(=O)Nc2nccs2)c1 (stereo unspecified) | -0.4 | 3.9 | 81.5 | -4.1 | -10.8
C/C(=N\NC(=O)c1nnn(-c2nonc2N)c1CN(C)c1ccccc1)c1cccs1 | 3.6 | -12.3 | 91.9 | 11.2* | 0.5
Cc1ccc2oc3ccccc3c(=O)c2c1 | x | x | x | -1.1 | -15.1
O=S(=O)(Nc1ccc(-c2cn3c(n2)SCC3)cc1)c1ccccc1F | -1.1 | 3.3 | 120.3 | 0.7 | -0.9
CCCCNC(=O)Nc1ccccc1C(=O)Nc1ccc(OC)cc1 | 6.6 | -7.5 | 101.5 | 10.7* | -0.4
COc1ccc(C(=O)Nc2ccnn2C2CCN(C(=O)c3cccnc3)CC2)cc1 | 12.8 | 0.4 | 101.3 | 0.3 | 1.4
CC(C)(C)C(=O)Nc1ccc(C(=O)N/N=C/c2ccccc2OC(=O)c2ccccc2)cc1 | 2.2 | -7.9 | 94.0 | -1.4 | 7.4
Cc1ccc2c(c1)N(C)/C(=C/c1cccc[n+]1C)S2 | 14.9 | -41.3 | 118.9 | 2.1 | 17.6*
CCOC(=O)c1ccc(NC(=O)CSc2nc(N)c(NC(=O)c3ccc(Br)o3)c(=O)[nH]2)cc1 | 9.6 | -14.8 | 101.0 | 3.1 | -8.8
O=c1c2ccccc2oc2ccc(-c3ccc4cc[nH]c4c3)cc12 | x | 10.4 | 115.7 | 26.0* | -4.3
CC(C)CCn1c(=O)c2sccc2n2c(CCCC(=O)N3CCN(c4ccccn4)CC3)nnc12 | -1.1 | -3.8 | 87.4 | -2.2 | -11.9
c1ccc(-n2cc(CNCCc3cscn3)c(-c3ccc4c(c3)OCO4)n2)cc1 | 31.5* | 10.5 | 95.0 | -1.0 | 0.6
CC(C)(C)OC(=O)N1CCCC(C(=O)Nc2cccc(C(=O)NC3CC3)c2)C1 (stereo unspecified) | x | x | x | 1.0 | -1.8
COc1ccc(C(=O)/C=C\c2ccc(NC(=O)c3cccs3)cc2)cc1 | 13.2 | 3.3 | 91.0 | 23.0* | 2.4
CCOc1cc(C=C2C(=O)c3ccccc3C2=O)ccc1OCC(=O)Nc1ccc(C)cc1 | 19.4 | -18.8 | 104.1 | 13.7* | -3.3

Bioassay records (PubChem)
